Assay outcomes (PubChem BioAssay)
This is a sample that favours compounds with a hit; in the whole collection about 11% have one here.
Pf growth 48h: P. falciparum growth inhibition at 48 hours (one generation); P. falciparum luciferase growth in erythrocytes, 48 h; Potency, µM (highest dose often 28.7 µM), hits mostly inhibitors; 5.9% of 310,000 active
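Compounds are pin-transferred into medium, infected erythrocytes (2% hematocrit, 0.1% parasitemia final) are added, and plates sit one parasite generation at 37 C in 5% CO2. Detection reagent is then added and luminescence measured.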
HCV inh: HCV inhibition; AID 651820; 3.4% of 340,000 active; Potency, µM (series often up to 41.8 µM), actives largely listed as inhibitors; Huh7.5.1 HCVcc-Cre infection, luciferase reporter, 44 h
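Reporter virus HCVcc-Cre (~0.5 moi) infects cells exposed to compound; seeding density 1,000 cells/well with 4 h settling beforehand. Luminescence, 15 sec read, taken 44 h post-infection following a 15 min RT substrate incubation.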
Pf growth 96h: inhibits malaria parasite growth, 96 h. P. falciparum luciferase reporter growth, 96 h. Potency, µM (series often up to 28.7 µM), most hits filed as inhibitors. 6.9% of 320,000 active
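P. falciparum expressing integrated firefly luciferase, in erythrocytes at 2% hematocrit, 0.05% parasitemia, incubated with compounds 96 h at 37 C, 5% CO2. Growth inhibition read as loss of luminescence; two-generation exposure targets delayed-death apicoplast inhibitors.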
AMA1-RON2 inh: inhibitors of Plasmodium falciparum AMA1-RON2 interaction; Potency, µM (highest dose often 58.2 µM), most hits filed as inhibitors; 0.2% of 360,000 active; AID 720542; AlphaScreen AMA1-biotinylated RON2 peptide binding; note: nearly all actives have a fitted effect of over 45% in size
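AMA1 (3D7) with his tag at 25 nM final met compounds first, then biotinylated RON2 peptide at 25 nM; detection used donor plus acceptor beads, 10 µg/mL apiece, read by AlphaScreen after 30 min at room temperature.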
A number is an active result; n = inactive; u = inconclusive; x = no result shown; [ ] = remark or other dose. Calls come from the whole dose curve; as a rule, active = well fitted curve in the direction sought with a large enough effect; inconclusive = small, poorly fitted or top-dose-only effect, or another doubt; inactive = no such curve, though single readings can be large; an effect the other way counts as inactive or inconclusive.

SMILES | Pf growth 48h | HCV inh | Pf growth 96h | AMA1-RON2 inh
Cc1nn(-c2ccccc2)c(Cl)c1CN(C(=O)CCl)c1ccc(Cl)cc1 | n | 10µM | u | n
Cc1nnc2n(Cc3ccccc3)c(=O)c3c4c(sc3n12)CN(Cc1ccccc1)CC4 | u | x | n | x
O=C(NCc1ccco1)C1CCCN1C(=O)Nc1ccccc1Cl (stereo not drawn) | n | n | n | n
CCCOC(=O)C1=C(C)NC2=C(C(=O)C(C(=O)OC)C(C)C2)C1c1ccc(N(CC)CC)cc1 (stereo not drawn) | u | 10µM | u | u
CCOc1ccccc1NC(=O)C1CCN(S(=O)(=O)c2ccc(OC)c(OC)c2)CC1 | n | n | 6.57µM | n
COc1ccc(-c2cnc3nc[nH]c(=O)c3n2)cc1 | n | n | n | n
CC1=C(C(=O)N(C)C)CC(CC(=O)NCc2ccco2)C(=O)N1Cc1ccccc1 (stereo not drawn) | x | x | x | n
O=C(Nc1cc(S(=O)(=O)Nc2ccc(Cl)cc2)ccc1N1CCCCC1)c1ccc(F)cc1Cl | u | u | 6.57µM | n
CCOC(=O)c1cc(C#N)c(N2CCNCC2)nc1C(F)(F)F | u | u | n | n
Cc1cc(C)cc(NC(=S)N2CC(C)OC(C)C2)c1 (stereo not drawn) | n | n | 2.08µM | n
ClN=C1C=CC=CC1=NCl | x | x | x | n
CCOC(=O)c1ncccc1NC(=O)CC(=O)Nc1cccnc1C(=O)OCC | x | n | x | 14µM
CC1=NN(C(=S)Nc2ccccc2)C(c2ccccc2)C1 (stereo not drawn) | 9.3µM | n | 2.6µM | n
CC(C)c1cccc(C2=CC(=O)C[C@H](c3ccc(F)cc3)C2)c1 | 1.7µM | n | 2.3µM | n
Cc1nc(NCc2ccc3c(c2)OCO3)c2nnn(Cc3ccccc3)c2n1 | n | n | 11.7µM | n
Cn1cc(/C=N/NC(N)=S)c2ccccc21 | n | n | u | n
CN(CC(=O)Nc1cc(S(=O)(=O)N2CCCC2)ccc1Cl)Cc1cccs1 | u | 6.3µM | n | n
CC1(C(=O)NCc2cccc3ccccc23)CCN1Cc1cccc2c1OCO2 (stereo not drawn) | x | x | x | n
c1ccc(CCCNc2ncnc3nc[nH]c23)cc1 | n | u | u | n
Cc1cc(N2CCOCC2)n2nc(C)c(-c3ccccc3)c2n1 | n | 11µM | x | n
CCOC(=O)C1=C(C)N=c2s/c(=C\c3ccncc3)c(=O)n2C1c1ccc2c(c1)OCO2 (stereo not drawn) | 4.1µM | u | n | n
Nc1nc(-c2ccccn2)nc(N)c1Cc1ccccc1F | u | u | 5.2µM | n
O=C1C=C(c2cccc(CO)c2)C[C@@H](c2ccc(Cl)cc2)C1 | 0.33µM | n | 0.47µM | n
Cc1cc(N2CCCCCC2)n2nc(C)c(-c3ccccc3)c2n1 | n | u | u | n
CCN(CC(=O)Nc1cc(S(=O)(=O)N2CCOCC2)ccc1Cl)Cc1ccccc1 | 12µM | 7.9µM | 12µM | n
SMILES | Pf growth 48h | HCV inh | Pf growth 96h | AMA1-RON2 inh
CCCCn1c(N)c(N(CCOC)C(=O)c2ccc(-n3c(C)ccc3C)cc2)c(=O)[nH]c1=O | u | u | n | n
Cc1ccc(-c2nn(-c3ccccc3)cc2C(=O)NCC(c2cccs2)N2CCOCC2)cc1 (stereo not drawn) | u | u | u | n
O=C(Cn1cc(S(=O)(=O)N2CCN(c3ccccc3F)CC2)c2ccccc2c1=O)NCCCN1CCCCCC1 | u | 22µM | n | n
CCOC(=O)Cc1nnc(NC(=O)C23CC4CC(CC(C4)C2)C3)s1 | 13µM | n | u | n
CCc1noc(C)c1C(=O)N(Cc1ccccc1)c1c(N)n(CCOC)c(=O)[nH]c1=O | n | u | n | n
CC1CN(C(=O)/C(C#N)=C2\N=C(NC(=O)c3ccccc3Cl)c3ccccc32)CC(C)O1 (stereo not drawn) | n | n | n | x
NC1=NC(=O)/C(=C/c2ccc(Br)cc2)S1 | n | n | 2.3µM | n
CCN1CCCC1CNCc1cccc(OC)c1OCc1ccccc1 (stereo not drawn) | n | n | 12µM | n
CC(Cc1ccc(O)c(O)c1)C(C)Cc1ccc(O)c(O)c1 (stereo not drawn) | u | 10µM | 15.1µM | u
COc1cc(CN2CCN(c3cccc(C)c3C)CC2)cc(Br)c1O | 4.15µM | u | x | u
O=C(C1CCN(c2ncnc3c2nc2n3CCCCC2)CC1)N1CCN(c2ccccc2F)CC1 | n | n | n | n
Cc1ccc(NC(=O)CCCCCN2C(=O)[C@@H]3Cc4ccccc4CN3C2=O)cc1 | n | u | u | n
COc1ccc(C(=O)Nc2ccc(C(=O)O)cc2NC(=O)c2ccc(OC)cc2)cc1 | n | n | n | n
O=Cc1ccc(OCC(=O)NCC2CCCO2)cc1 (stereo not drawn) | n | n | n | n
Cc1c(NC(=O)C(C)OC(=O)c2cccs2)c(=O)n(-c2ccccc2)n1C (stereo not drawn) | n | n | n | n
Cc1ccc(-c2cnc(NC(=O)CCC(=O)N3CCCCC3)n2C)cc1 | n | n | 12µM | n
Cc1cc(C)nc(N2CCCC(C(=O)NC(C)C)C2)n1 (stereo not drawn) | n | n | u | n
COc1cc2[nH]c(=S)nc(NCc3ccc(Cl)cc3)c2cc1OC | 12µM | u | u | n
COC(=O)[C@]1(C)N[C@H](CN(C)C(=O)Nc2ccc(C)cc2)[C@@H]2C(=O)N(C)C(=O)[C@@H]21 | x | 1µM | x | n
COc1ccc(-c2csc(NC(=S)NC(=O)/C=C/c3ccco3)n2)cc1OC | n | n | n | n
O=S(=O)(NCC(c1cccs1)N1CCc2ccccc2C1)c1ccccc1 (stereo not drawn) | u | n | n | n
COc1ccc(NS(=O)(=O)c2ccc(N3CCOCC3)c(N)c2)cc1 | n | 6.31µM | n | n
CN(C)CC1CCC/C(=C\c2ccc(OC(=O)/C=C/c3ccccc3)cc2)C1=O (stereo not drawn) | x | u | x | n
CCCNC(=O)COc1ccc(S(=O)(=O)Nc2ccc(C)cc2)cc1 | u | n | x | n
Cc1ccc(N2CC(O)(c3cccs3)[N+]3=C2CCCC3)cc1 (stereo not drawn) | u | n | 5.2µM | n
SMILES | Pf growth 48h | HCV inh | Pf growth 96h | AMA1-RON2 inh
O=C(N1CCOCC1)N1CCC(n2nnc3cc(F)ccc32)CC1 | n | n | 10.4µM | n
N#Cc1nc(-c2ccc(OCc3ccc(Cl)cc3)cc2)oc1N1CCOCC1 | n | u | 10.4µM | n
O=C(COC(=O)/C=C/c1cccs1)Nc1ccc2ccccc2c1 | n | n | n | n
Cc1cccc(NC(=O)CN2C(=O)C3CC=CCC3C2=O)c1C (stereo not drawn) | x | x | x | n
COc1cc(OC)c(OC)cc1CNCCNC(=O)c1ccco1 | n | n | n | n
C=C1CC2C=C(NC(C)=O)CC(C1)C2 (stereo not drawn) | n | n | n | n
CC1CC(C)CN(S(=O)(=O)c2ccc(NC(=O)[C@@H]3CCCN3C(=O)c3cccs3)cc2)C1 (stereo partly drawn) | 12µM | u | u | n
COCc1c(C(=O)NCc2ccccc2CN2CCCC2)oc2ccccc12 | u | n | 9.3µM | n
O=C(CCN1CCCCCC1)Nc1cccc(Cl)c1 | n | n | 2.1µM | n
CCc1ncc(CN2CCC(C(=O)Nc3cccc(-c4cscn4)c3)CC2)cn1 | n | u | u | n
